Measured values: PubChem BioAssay (NCATS)
Records with an inconclusive call do not appear. Unmarked numbers belong to inactive results. Calls come from the whole dose curve; as a rule, active = well fitted inhibition curve with a large enough effect; inconclusive = small, poorly fitted or top-dose-only effect; inactive = flat fitted curve, though single readings scatter.

Experiment: qHTS profiling for inhibitors of Plasmodium falciparum proliferation (AID 504749);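 note: 0% = DMSO vehicle and full inhibition = artemisinin control; nearly all actives have a fitted effect of over 60% in size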
Conditions: P. falciparum in erythrocytes, SYBR Green DNA, 72 h; at 12.8 µM (top of the series); parasite line A
Procedure, shortened: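 P. falciparum-infected erythrocytes (0.3% parasitemia, 2.5% hematocrit) incubated with compound 72 h at 37 C, 5% CO2. Parasite DNA detected by SYBR Green after lysis, overnight at room temperature; normalised to 0.29 uM artemisinin and DMSO.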

| Structure (SMILES) | activity, negative = inhibition [%] |
| --- | --- |
| CCCCOc1ccc(OCCCN2CCOCC2)cc1 | 9.41 |
| CCOC(=O)n1ccn(C)c1=S | 10 |
| NCCc1ccn[nH]1 | 6.26 |
| COc1c2occc2c(OC)c2c(=O)cc(C)oc12 | 5.55 |
| Cc1c(N(C)CS(=O)(=O)O)c(=O)n(-c2ccccc2)n1C | 17.9 |
| CCN(CC)C(=O)N1CCN(C)CC1 | 5.24 |
| C[C@H](O)C(=O)Nc1c(I)c(C(=O)NC(CO)CO)c(I)c(C(=O)NC(CO)CO)c1I | -8.8 |

Same assay, conditions: P. falciparum in erythrocytes, SYBR Green DNA, 72 h; at 12.8 µM (top of the series); parasite line B

| Structure (SMILES) | activity, negative = inhibition [%] |
| --- | --- |
| CCCCOc1ccc(OCCCN2CCOCC2)cc1 | 8.45 |
| CCOC(=O)n1ccn(C)c1=S | -6.82 |
| NCCc1ccn[nH]1 | 12.5 |
| COc1c2occc2c(OC)c2c(=O)cc(C)oc12 | 4.52 |
| Cc1c(N(C)CS(=O)(=O)O)c(=O)n(-c2ccccc2)n1C | 23.3 |
| CCN(CC)C(=O)N1CCN(C)CC1 | 18.6 |
| C[C@H](O)C(=O)Nc1c(I)c(C(=O)NC(CO)CO)c(I)c(C(=O)NC(CO)CO)c1I | 10.5 |

Same assay, conditions: P. falciparum in erythrocytes, SYBR Green DNA, 72 h; at 28.7 µM (top of the series); parasite line A

| Structure (SMILES) | activity, negative = inhibition [%] |
| --- | --- |
| Oc1c(Cl)cc(Cl)cc1Sc1cc(Cl)cc(Cl)c1O | -0.752 |
| O=C(O)CCCCC(=O)O | -0.183 |
| CC(O)(P(=O)(O)O)P(=O)(O)O | 10.5 |
| O=C1CCC(c2ccc(-n3ccnc3)cc2)=NN1 | 16 |
| COc1cc(OC)cc(OC)c1 | 14.7 |
| C[C@]12CCC(=O)C=C1CC[C@H]1[C@@H]3CC[C@](O)(C(=O)CO)[C@@]3(C)C[C@H](O)[C@@]12F | 4.53 |
| CCOC(=O)OC(C)OC1=C(C(=O)Nc2ccccn2)N(C)S(=O)(=O)c2ccccc21 (stereo not given) | 3.03 |
| Cc1c(C(C)C)c(=O)n(-c2ccccc2)n1C | 5.32 |
| CN=C(NC#N)NCCSCc1csc(N=C(N)N)n1 | 2.51 |
| CC(Cc1cccc(C(F)(F)F)c1)NCCOC(=O)c1ccccc1 (stereo not given) | 15.8 |
| CCOc1ccc(NC(=O)CC(C)O)cc1 (stereo not given) | -3.02 |
| CCC(=O)c1c(O)cc(O)cc1O | -1.33 |
| OCc1ccccc1O | 6.96 |
| Nc1ccc(C(=O)Nc2ccccc2N)cc1 | -0.627 |
| CCOC(=O)c1cccc(N)c1 | 6.66 |
| Cc1cccn2c(=O)c(-c3nnn[nH]3)cnc12 | 7.08 |
| CC(=O)Oc1ccc(C(=C2CCCCC2)c2ccc(OC(C)=O)cc2)cc1 | 6.38 |
| N[C@H](CO)C(=O)O | -0.225 |
| Nc1ccc(/C=C/c2ccc(N)cc2S(=O)(=O)O)c(S(=O)(=O)O)c1 | -8.57 |
| CN(C)/N=N/c1nc[nH]c1C(N)=O | 8.05 |
| C[C@@H]1C[C@H]2[C@@H]3CCC4=CC(=O)C=C[C@]4(C)[C@@]3(F)[C@@H](O)C[C@]2(C)[C@H]1C(=O)CO | -3.59 |
